Each structure is given as a SMILES string. Counter-ions that a name gives are not always drawn.

Conditions in all cases: incubation time: 27 h, anaerobic, 37 °C;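 for the amine columns active = adjusted P below 0.05 in both replicates with a change the same way and a mean fold change under 0.8 or over 1.25; inactive = the rest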
Test [1] relates to Clostridium sporogenes DSM 1664. In words: growth (OD595) fold change vs plate DMSO controls (fold change (ratio)); higher = more growth. In a few lines: (§1)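 Anaerobic 27 h, 37 °C mGAM 96-well cultures were shaken, then read for absorbance at 595 nm. Values were blank-subtracted and corrected for compound background using 20 µM compound solutions in water. A calibration factor of 5 converted them to OD. Growth is the fold change versus the median of plate DMSO controls. Fold changes above 1.5 were set to NA, and values are the mean of 2 biological replicates.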

In test [2] the test system is Escherichia coli IAI1. Described as above. The procedure, abridged: as §1
Test [3] deals with Klebsiella aerogenes DSM 30053. The description is as above. The procedure, abridged: as §1
In test [4] the test system is Ruminococcus gnavus DSM 108212. Described as above. The procedure, abridged: as §1
Test [5] relates to Klebsiella aerogenes DSM 30053. In words: fold change of Histamine concentration vs plate DMSO controls (fold change (ratio)); higher = more amine produced, active = hit call of the paper (significant change in both replicates, either direction). The procedure, abridged:
(§2)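 Extracts of whole anaerobic mGAM cultures were analysed for amines by LC–triple-quadrupole MS with dynamic MRM and external calibration curves, with drift corrected within batch. Four gut strains were grown at 37 °C for 27 h in 80 µL wells with compounds at 20 µM final, sweeteners at 50 µM final. Each value expresses fold change over plate DMSO controls. The average of 2 biological replicates is shown.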

The test system of test [6] is Clostridium sporogenes DSM 1664. In words: fold change of Tryptamine concentration vs plate DMSO controls (fold change (ratio)); higher = more amine produced, active = hit call of the paper (significant change in both replicates, either direction). In a few lines: as §2
Test [7] concerns Ruminococcus gnavus DSM 108212. Described as above. In a few lines:
as §2

Test [8] relates to Escherichia coli IAI1. The test is described as follows: fold change of Putrescine concentration vs plate DMSO controls (fold change (ratio)); higher = more amine produced, active = hit call of the paper (significant change in both replicates, either direction). In a few lines: as §2
The subject of test [9] is Klebsiella aerogenes DSM 30053. The description is as above. The procedure, abridged: as §2
Test [10] concerns Escherichia coli IAI1. The test is described as follows: fold change of Cadaverine concentration vs plate DMSO controls (fold change (ratio)); higher = more amine produced, active = hit call of the paper (significant change in both replicates, either direction). The procedure, abridged: as §2
Test [11] has as its system Klebsiella aerogenes DSM 30053. The description is as above. The procedure, abridged: as §2
Test [12] relates to Ruminococcus gnavus DSM 108212. In words: fold change of 2-Phenylethylamine concentration vs plate DMSO controls (fold change (ratio)); higher = more amine produced, active = hit call of the paper (significant change in both replicates, either direction). The procedure, abridged:
as §2

Regarding `NC(=O)[C@@H]1CCCN1C(=O)[C@H](Cc1c[nH]cn1)NC(=O)[C@@H]1CCC(=O)N1` [Thyrotropin-Releasing Hormone] (20 µM), the growth in test [1] was found to be 0.956; with Escherichia coli IAI1 [2], 0.979; in test [3] it was 1.02; in [4], 0.996. In test [5], the “fold change of Histamine concentration” value was 0.966 (inactive). The “fold change of Tryptamine concentration” value was 0.998 (inactive) in test [6] and 1 (inactive) in test [7]. The “fold change of Putrescine concentration” value with Escherichia coli IAI1 [8] is 1.02 (inactive); in [9] it was 1 (inactive). For the same compound, the “fold change of Cadaverine concentration” value was 0.999 (inactive) with Escherichia coli IAI1 [10] and 1 (inactive) in test [11]. The “fold change of 2-Phenylethylamine concentration” value in test [12] is 0.998 (inactive).
For the compound `CCN(CC)C(=O)c1cccnc1` [Nikethamide] (20 µM), the growth in test [1] amounted to 1.07; in the test on Escherichia coli IAI1 [2], 1.01; in test [3] it was 0.998; in test [4] it was 1.13. In addition, the “fold change of Histamine concentration” value in test [5] is 1.02 (inactive). In addition, the “fold change of Tryptamine concentration” value in test [6] and in test [7] was 1.05 (inactive) in each case. Moreover, the “fold change of Putrescine concentration” value in the test with Escherichia coli IAI1 [8] is 1.06 (inactive); in [9] it was 1 (inactive). For the same compound, the results for the “fold change of Cadaverine concentration” value (in the test with Escherichia coli IAI1 [10]; in test [11]) were 1.08 (inactive) and 0.993 (inactive), respectively. Also, the “fold change of 2-Phenylethylamine concentration” value in test [12] was 1.08 (inactive).
For `C=CCc1ccc(OC)c(OC)c1` [Methyleugenol] (20 µM), the growth in test [1] was found to be 0.942; with Escherichia coli IAI1 [2], 1.08; in [3], 0.993; in [4], 1.06. The “fold change of Histamine concentration” value in test [5] is 0.992 (inactive). Also, the “fold change of Tryptamine concentration” value is 0.986 (inactive) in test [6] and 1.02 (inactive) in test [7]. For the same compound, the figures for the “fold change of Putrescine concentration” value (in the test with Escherichia coli IAI1 [8]; in test [9]) were 1.02 (inactive) and 0.921 (inactive), respectively. Further, the figures for the “fold change of Cadaverine concentration” value (with Escherichia coli IAI1 [10]; in [11]) were 0.988 (inactive) and 1.15 (inactive), respectively. For the same compound, the “fold change of 2-Phenylethylamine concentration” value in test [12] was 1.02 (inactive).
`CCCOc1cc(N)ccc1C(=O)OCCN(CC)CC` [Propoxycaine hydrochloride] (20 µM): the growth in [1] is 0.975; in the test on Escherichia coli IAI1 [2], 1.01; in test [3], 1; in test [4], 1.35. Further, the “fold change of Histamine concentration” value in test [5] is 0.991 (inactive). The “fold change of Tryptamine concentration” value in test [6] is 1.02 (inactive); in [7], 1.05 (inactive). Further, the “fold change of Putrescine concentration” value was 0.956 (inactive) in the test on Escherichia coli IAI1 [8] and 0.986 (inactive) in test [9]. For the same compound, the figures for the “fold change of Cadaverine concentration” value (in the test on Escherichia coli IAI1 [10]; in test [11]) were 0.967 (inactive) and 1.01 (inactive), respectively. In test [12], the “fold change of 2-Phenylethylamine concentration” value is 1.09 (inactive).

Source of the values: the supplement of paper PMC12494721.
